{"source": "PubChem BioAssay AID652054", "about": "(National Center for Advancing Translational Sciences (NCATS), 2013)", "note": "The campaign covered roughly 360,000 compounds. About 9,100 (2.5%) were called active. Inconclusive results (about 4%) are left out. Cut-off read from the data, not from the text of the source: active = max response below about -50%; inconclusive = no clear call, values can overlap the other calls; inactive = above that. What follows is part of a selection rich in actives, with near analogues and random picks from the rest. % is set by controls: 0 for no effect and ±100 for the full control effect.", "data": [{"target": "D(3) dopamine receptor (Homo sapiens) (UniProt P35462)", "sequence (P35462 whole entry, looked up)": "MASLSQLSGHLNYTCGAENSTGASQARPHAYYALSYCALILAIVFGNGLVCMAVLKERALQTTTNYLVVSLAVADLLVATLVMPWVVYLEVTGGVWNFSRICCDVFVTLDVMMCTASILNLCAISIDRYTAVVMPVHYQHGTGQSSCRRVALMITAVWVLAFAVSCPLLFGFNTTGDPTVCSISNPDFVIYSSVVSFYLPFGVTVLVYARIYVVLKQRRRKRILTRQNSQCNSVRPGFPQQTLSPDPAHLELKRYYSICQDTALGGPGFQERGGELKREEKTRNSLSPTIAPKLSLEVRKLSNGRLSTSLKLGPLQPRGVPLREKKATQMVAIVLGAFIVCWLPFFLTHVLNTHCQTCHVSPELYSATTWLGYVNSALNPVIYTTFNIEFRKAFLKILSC", "assay": "qHTS of D3 Dopamine Receptor Antagonist: qHTS", "settings": "D3R cells, DiscoveRx beta-arrestin luminescence, antagonist mode; active compounds read low", "summary_of_the_method": "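Cells expressing the human receptor were seeded at 1500 cells/well, incubated overnight at 37 degrees C in 5% CO2, then exposed to library compounds with dopamine controls for 90 minutes at 37 degrees C before luminescent detection.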", "values": [{"smiles": "COc1ccc(CCCNC(=O)C2Cc3c(-c4cccc(C(N)=O)c4)ccnc3O2)cc1", "note": "(centres undefined)", "max response, negative = inhibition": "2.06% (inactive)"}, {"smiles": "Cc1ccc(Sc2cc(C(=O)c3ccccc3C(=O)O)ccc2[N+](=O)[O-])cc1", "max response, negative = inhibition": "-21.4% (inactive)"}, {"smiles": "CCCc1ccc(S(=O)(=O)N2CCN(C(=O)c3cc(C)on3)CC2)cc1", "max response, negative = inhibition": "15.8% (inactive)"}, {"smiles": "COC(=O)C[C@@H]1C=C[C@@H](NC(=O)c2cccnc2)[C@@H](CO)O1", "max response, negative = inhibition": "-2.19% (inactive)"}, {"smiles": "O=C1NC(Cc2ccccc2)c2nc3ccc(Br)cc3c(=O)n2-c2cc3ccccc3cc21", "note": "(centres undefined)", "max response, negative = inhibition": "-0.847% (inactive)"}, {"smiles": "COc1ccccc1CNC(=O)c1cc(-c2cc(F)ccc2OC)n[nH]1", "max response, negative = inhibition": "18.6% (inactive)"}, {"smiles": "COc1cc(F)ccc1-c1cc(C(=O)NCC2CCCCC2)[nH]n1", "max response, negative = inhibition": "-75.3% (active)"}, {"smiles": "COc1cc(NC(=O)c2cc(-c3ccc(F)cc3OC(C)C)n[nH]2)cc(OC)c1OC", "max response, negative = inhibition": "6.57% (inactive)"}, {"smiles": "CC(=O)c1ccc(Nc2nc(C(N)c3ccccc3)cs2)cc1", "note": "(centres undefined)", "max response, negative = inhibition": "2.63% (inactive)"}, {"smiles": "C[C@@H]1CN([C@@H](C)CO)S(=O)(=O)c2ccc(-c3ccc(C(=O)N(C)C)cc3)cc2O[C@@H]1CN(C)Cc1ccccc1C(=O)O", "max response, negative = inhibition": "16.1% (inactive)"}, {"smiles": "COc1ccc(F)c(-c2nc(CN3CCC(c4ccccc4)CC3)c(C)o2)c1", "max response, negative = inhibition": "-19.4% (inactive)"}, {"smiles": "COc1ccc(CN2CCC(c3nc4ccc(Cl)cc4[nH]3)CC2)cc1", "max response, negative = inhibition": "-101% (active)"}, {"smiles": "COc1ccc(Cn2nnc3c(=O)[nH]c(C4CCN(C(=O)c5ccccc5Cl)CC4)nc32)cc1", "max response, negative = inhibition": "-22.4% (inactive)"}, {"smiles": "Cc1ccc(-c2nc(CS(=O)CC(=O)NC3CCCC3)c(C)o2)cc1", "note": "(centres undefined)", "max response, negative = inhibition": "12.9% (inactive)"}, {"smiles": "COc1ccc2cc(C3=CC(=O)C[C@H](c4ccc5c(c4)OCO5)C3)ccc2c1", "max response, negative = inhibition": "6.05% (inactive)"}, {"smiles": "Cc1nnc(SCCCn2c(N3CCCCC3)nc3c2c(=O)[nH]c(=O)n3C)s1", "max response, negative = inhibition": "17.6% (inactive)"}, {"smiles": "OC(c1ccc(F)cc1)c1ncc(-c2cccc(C(F)(F)F)c2)[nH]1", "note": "(centres undefined)", "max response, negative = inhibition": "4.48% (inactive)"}, {"smiles": "c1ccc(-c2nccc(-c3ccc(-n4cnc5ccccc54)cc3)n2)nc1", "max response, negative = inhibition": "-53.4% (active)"}, {"smiles": "COc1cccc(C(O)c2ncc(-c3ccc4ccccc4c3)[nH]2)c1", "note": "(centres undefined)", "max response, negative = inhibition": "38.7% (inactive)"}, {"smiles": "O=c1[nH][nH]c(C(F)(F)F)c1C=NCc1ccccc1Cl", "max response, negative = inhibition": "-70.6% (active)"}, {"smiles": "CC(=O)Nc1cccc(-c2ccnc3c2CC(C)(C(=O)NCc2ccco2)O3)c1", "note": "(centres undefined)", "max response, negative = inhibition": "-21.1% (inactive)"}, {"smiles": "CCc1nc2c(OCCC3CCCCC3)cccn2c1N(C)C(=O)c1ccco1", "max response, negative = inhibition": "-17.4% (inactive)"}, {"smiles": "O=C1C=C(c2cccc(Cl)c2O)C[C@@H](c2ccc(F)cc2)C1", "max response, negative = inhibition": "-58.3% (active)"}, {"smiles": "Cc1ccc(N(C(=O)Cc2cccs2)C2C=CS(=O)(=O)C2)cc1Cl", "note": "(centres undefined)", "max response, negative = inhibition": "9.44% (inactive)"}, {"smiles": "CCC(C(=O)NCc1ccccc1)n1c(Cc2cc(F)cc(F)c2)nc2ccccc21", "note": "(centres undefined)", "max response, negative = inhibition": "1.57% (inactive)"}, {"smiles": "COc1cc(-c2nnc(NC(=O)CS(=O)(=O)c3ccc(Cl)cc3)o2)cc(OC)c1OC", "max response, negative = inhibition": "-6.21% (inactive)"}, {"smiles": "CC(C)(C)C(=O)c1c(N)[nH]c(C(=O)c2ccccc2)c1-c1ccc(F)cc1", "max response, negative = inhibition": "4.8% (inactive)"}, {"smiles": "COc1cc(C(O)c2nc(-c3cnn(C)c3)cs2)ccc1F", "note": "(centres undefined)", "max response, negative = inhibition": "-2.22% (inactive)"}, {"smiles": "COc1ccc(CN2CCN(Cc3ccc(OC)c(OC)c3OC)CC2)cc1", "max response, negative = inhibition": "-14% (inactive)"}, {"smiles": "CC(C)C[C@H]1CNC(=O)C(=O)N1C[C@H]1CCCN1C[C@H](Cc1ccc(O)cc1)N1C[C@H](CC(C)C)N(CC2CCCCCC2)C(=O)C1=O", "max response, negative = inhibition": "30.9% (inactive)"}, {"smiles": "CC(C)Oc1ccc(CN2CCC2(C)C(=O)NCc2ccc(C(F)(F)F)cc2)cc1", "note": "(centres undefined)", "max response, negative = inhibition": "30.5% (inactive)"}, {"smiles": "COc1ccc(S(=O)(=O)N/N=C\\c2ccc(OC)c(COc3ccc(C)cc3[N+](=O)[O-])c2)cc1", "max response, negative = inhibition": "-59.9% (active)"}, {"smiles": "CCN(C(=O)Nc1cccc2ccccc12)c1ccccc1", "max response, negative = inhibition": "-20.4% (inactive)"}, {"smiles": "Cc1ccc(CN2CCN(c3ccccc3Cl)CC2)o1", "max response, negative = inhibition": "-75.6% (active)"}, {"smiles": "O=C(N1CCCCC1)N1CCN(C(=O)N2CCCCC2)CC1", "max response, negative = inhibition": "-20.6% (inactive)"}, {"smiles": "CC1CN(CCCOc2ccccc2-c2ccccc2)CC(C)O1", "note": "(centres undefined)", "max response, negative = inhibition": "-29.6% (inactive)"}, {"smiles": "CCOC(=O)[C@]12CCCC=C1N(CCC1=CCCCC1)C(=O)[C@H](CC(=O)N1CCOCC1)C2", "max response, negative = inhibition": "-20.5% (inactive)"}, {"smiles": "COc1ccc(OC)c(C(=O)c2ccc(C(=O)N3CCN(Cc4csc(C)n4)CC3)cc2)c1", "max response, negative = inhibition": "-18% (inactive)"}, {"smiles": "Cc1cc(C)c(C#N)c(SCC(=O)Nc2ccccc2)n1", "max response, negative = inhibition": "-13.9% (inactive)"}, {"smiles": "CC(C)Cn1cc(-c2cncc3nccn23)cn1", "max response, negative = inhibition": "19.7% (inactive)"}, {"smiles": "O=C(NCc1ccco1)c1cccc(-c2ccc3nncn3c2)c1", "max response, negative = inhibition": "-9.17% (inactive)"}, {"smiles": "Cc1cccc(CN2CCC(CNC(=O)Nc3ccc(F)c(Cl)c3)CC2)c1", "max response, negative = inhibition": "-60.2% (active)"}, {"smiles": "O=C(c1ncn2c1c(=O)[nH]c1ccccc12)N1CCc2ccccc2C1", "max response, negative = inhibition": "1.07% (inactive)"}, {"smiles": "COC(=O)C(Cc1c[nH]c2ccccc12)NC(=O)CCNC(=O)c1ccco1", "note": "(centres undefined)", "max response, negative = inhibition": "40% (inactive)"}, {"smiles": "Fc1cccc(Cc2c(-c3cccc(Cl)c3)nc3ccc(Br)cn23)c1", "max response, negative = inhibition": "12.6% (inactive)"}, {"smiles": "O=C(NCc1nnc(SCC(=O)N2CCC(Cc3ccccc3)CC2)o1)c1ccco1", "max response, negative = inhibition": "-56.2% (active)"}, {"smiles": "Cc1ccc2c(c1)C1CN(C)CCC1N2S(=O)(=O)c1cccc(F)c1", "note": "(centres undefined)", "max response, negative = inhibition": "-54.7% (active)"}, {"smiles": "COc1cccc(CNc2nc(NCc3cccs3)nc3ccsc23)c1", "max response, negative = inhibition": "-28.6% (inactive)"}, {"smiles": "c1cc(-c2ccc3[nH]ccc3c2)n2ccnc2c1", "max response, negative = inhibition": "0% (inactive)"}, {"smiles": "O=C(CC(CC(=O)c1ccccc1)c1ccco1)c1ccccc1", "max response, negative = inhibition": "11.4% (inactive)"}, {"smiles": "CN1CCN(/N=C2/C(=O)Nc3ccc([N+](=O)[O-])cc32)CC1", "max response, negative = inhibition": "-3.16% (inactive)"}, {"smiles": "CCCc1ccc(C(O)c2ncc(-c3cccc(OC)c3)[nH]2)cc1", "note": "(centres undefined)", "max response, negative = inhibition": "0% (inactive)"}, {"smiles": "Cc1cc2[nH]ncc2cc1NC(=S)NC(=O)c1ccccc1", "max response, negative = inhibition": "-53.9% (active)"}, {"smiles": "COc1ccc(Cl)cc1NC(=O)NCC1CCN(Cc2ccccc2F)CC1", "max response, negative = inhibition": "-85.7% (active)"}]}]}
